Results published in PubChem BioAssay (EPA / NIEHS).
Calls of active or inactive are those of the source. The calls were made as follows: active = hit-call score of the fitted dose curve at least 0.9, where 1 is the maximum; inactive = score below 0.9.

Legend:
Conditions in all cases: mRNA level, 48 h; actives raise or lower the signal
[1] = read-out: Interleukin 6 (IL6), IL6 (gene 3569); assay: LTEA_HepaRG_IL6: Life Technologies and Expression Analysis (LTEA) Assay for Interleukin 6 (IL6) using HepaRG (AID 2283509)
Method in brief: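 Differentiated human HepaRG cells, plated 48 h then switched to serum-free induction medium, were exposed in duplicate for 48 h to eight half-log concentrations up to 100 uM in 0.5% DMSO. IL6 mRNA measured by qRT-PCR, normalized to ACTB/GAPDH/POLR2A.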

[2] = read-out: Interleukin 6 Receptor (IL6R), IL6R (gene 3570); assay: LTEA_HepaRG_IL6R: Life Technologies and Expression Analysis (LTEA) Assay for Interleukin 6 Receptor (IL6R) using HepaRG (AID 2283510)
Method in brief: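 Readout is IL6R transcript level by TaqMan qRT-PCR, normalized to three housekeeping genes and fitted bidirectionally against 0.5% DMSO controls. Human HepaRG cells received chemicals for 48 h in serum-free induction medium, highest concentration 100 uM.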

[3] = read-out: Potassium channel subfamily K member 1 (KCNK1), KCNK1 (gene 3775); assay: LTEA_HepaRG_KCNK1: Life Technologies and Expression Analysis (LTEA) Assay for Potassium channel subfamily K member 1 (KCNK1) using HepaRG (AID 2283511)
Method in brief: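 Differentiated human HepaRG cells in serum-free induction medium were exposed in duplicate for 48 h to 8 half-log concentrations up to 100 uM in 0.5% DMSO. KCNK1 mRNA was measured by TaqMan qRT-PCR, normalized to ACTB, GAPDH and POLR2A, and fitted bidirectionally versus DMSO.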

[4] = read-out: Keratin 19 (KRT19), KRT19 (gene 3880); assay: LTEA_HepaRG_KRT19: Life Technologies and Expression Analysis (LTEA) Assay for Keratin 19 (KRT19) using HepaRG (AID 2283512)
Method in brief: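 Gene-expression endpoint in the human liver line HepaRG after 48 h exposure to up to 100 uM test chemical with 0.5% DMSO vehicle; KRT19 mRNA by qRT-PCR, analyzed bidirectionally versus DMSO.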

[5] = read-out: JUN Transcription Factor, JUN (gene 3725); assay: LTEA_HepaRG_JUN: Life Technologies and Expression Analysis (LTEA) Assay for JUN Transcription Factor using HepaRG (AID 2283513)
Method in brief: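 Cells plated 48 h, medium switched to serum-free induction medium, then dosed 48 h (100 uM top, half-log dilutions, 0.5% DMSO). RNA isolated; JUN measured by qRT-PCR against three housekeeping genes; gain or loss fitted relative to DMSO.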

[6] = read-out: Lipase C (LIPC), LIPC (gene 3990); assay: LTEA_HepaRG_LIPC: Life Technologies and Expression Analysis (LTEA) Assay for Lipase C (LIPC) using HepaRG (AID 2283514)
Method in brief: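 Differentiated human HepaRG cells in serum-free induction medium were exposed in duplicate for 48 h to eight concentrations (top 100 uM, half-log steps, 0.5% DMSO). LIPC mRNA was quantified by TaqMan qRT-PCR, normalized to ACTB, GAPDH and POLR2A, with bidirectional fitting versus DMSO.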

[7] = read-out: Lipoprotein lipase (LPL), LPL (gene 4023); assay: LTEA_HepaRG_LPL: Life Technologies and Expression Analysis (LTEA) Assay for Lipoprotein lipase (LPL) using HepaRG (AID 2283515)
Method in brief: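 Differentiated human HepaRG cells in serum-free induction medium were exposed in duplicate for 48 h to eight half-log concentrations (top 100 uM) in 0.5% DMSO. LPL mRNA was quantified by TaqMan qRT-PCR, normalized to ACTB, GAPDH and POLR2A.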

[8] = read-out: MicroRNA 122 (MIR122), gene 406906; assay: LTEA_HepaRG_MIR122: Life Technologies and Expression Analysis (LTEA) Assay for MicroRNA 122 (MIR122) using HepaRG (AID 2283516); also: the transcript read is the microRNA miR-122
Method in brief: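 HepaRG plated 48 h, switched to serum-free induction medium, then treated in duplicate for 48 h (100 uM top, half-log steps, 0.5% DMSO vehicle). RNA isolated, qRT-PCR performed, concentration-response fitted both directions relative to DMSO.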

[9] = read-out: matrix metalloproteinase-10 (MMP10), MMP10 (gene 4319); assay: LTEA_HepaRG_MMP10: Life Technologies and Expression Analysis (LTEA) Assay for matrix metalloproteinase-10 (MMP10) using HepaRG (AID 2283517)
Method in brief: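 HepaRG, collagen I, ~100,000 cells/well; serum-free induction medium; 48 h exposure, duplicate, 8-pt half-log to 100 uM, 0.5% DMSO. Readout: TaqMan qRT-PCR, normalized to ACTB/GAPDH/POLR2A; bidirectional fit vs DMSO.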

[10] = read-out: MYC, MYC (gene 4609); assay: LTEA_HepaRG_MYC: Life Technologies and Expression Analysis (LTEA) Assay for MYC using HepaRG (AID 2283518)
Method in brief: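 Cells are thawed, plated and cultured 48 h, then treated for 48 h with test chemicals (eight half-log concentrations from 100 uM, 0.5% DMSO vehicle). RNA is isolated and MYC expression quantified by qRT-PCR against three housekeeping genes.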

[11] = read-out: matrix metalloproteinase-3 (MMP3), MMP3 (gene 4314); assay: LTEA_HepaRG_MMP3: Life Technologies and Expression Analysis (LTEA) Assay for matrix metalloproteinase-3 (MMP3) using HepaRG (AID 2283519)
Method in brief: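 Differentiated human HepaRG cells, plated 48 h on collagen I, were exposed in duplicate for 48 h in serum-free induction medium to eight half-log concentrations up to 100 uM in 0.5% DMSO. MMP3 mRNA was quantified by TaqMan qRT-PCR, normalised to ACTB, GAPDH and POLR2A.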

[12] = read-out: Paternally Expressed 10 (PEG10), PEG10 (gene 23089); assay: LTEA_HepaRG_PEG10: Life Technologies and Expression Analysis (LTEA) Assay for Paternally Expressed 10 (PEG10) using HepaRG (AID 2283520)
Method in brief: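 HepaRG, 48 h post-plating → serum-free induction medium → 48 h chemical exposure (duplicate, 8-pt, max 100 uM, half-log, 0.5% DMSO) → lysis in RLT → TaqMan qRT-PCR for PEG10, ACTB/GAPDH/POLR2A normalisation.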

[13] = read-out: Nuclear factor NF-kappa-B p105 subunit (Homo sapiens) (UniProt P19838); assay: LTEA_HepaRG_NFKB1: Life Technologies and Expression Analysis (LTEA) Assay for Nuclear Factor Kappa B Subunit 1 (NFKB1) using HepaRG (AID 2283521);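 also: TaqMan qRT-PCR transcript normalised to ACTB GAPDH and POLR2A housekeeping genes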
Method in brief: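 Human HepaRG cells receive eight half-log concentrations, highest 100 uM, for 48 h. NFKB1 expression is then quantified by qRT-PCR and analysed for up- or down-regulation relative to 0.5% DMSO vehicle.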

[14] = read-out: Protein phosphatase 2A (PPP2R4), PTPA (gene 5524); assay: LTEA_HepaRG_PPP2R4: Life Technologies and Expression Analysis (LTEA) Assay for Protein phosphatase 2A (PPP2R4) using HepaRG (AID 2283522)
Method in brief: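 Readout is PPP2R4 transcript level by microfluidic qRT-PCR after 48 h chemical treatment of human HepaRG liver cells. Concentrations spanned 100 uM downward in half-log steps; gain or loss of signal was fitted relative to DMSO.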

[15] = read-out: Phosphatase and tensin (PTEN), PTEN (gene 5728); assay: LTEA_HepaRG_PTEN: Life Technologies and Expression Analysis (LTEA) Assay for Phosphatase and tensin (PTEN) using HepaRG (AID 2283523)
Method in brief: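 Differentiated human HepaRG cells, plated 48 h then switched to serum-free induction medium, were exposed in duplicate for 48 h to eight half-log concentrations up to 100 uM in 0.5% DMSO. PTEN mRNA measured by TaqMan qRT-PCR, normalized to ACTB/GAPDH/POLR2A, bidirectional fit versus DMSO.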

[16] = read-out: solute carrier (SLC22A1), SLC22A1 (gene 6580); assay: LTEA_HepaRG_SLC22A1: Life Technologies and Expression Analysis (LTEA) Assay for solute carrier (SLC22A1) using HepaRG (AID 2283524)
Method in brief: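 Human HepaRG cells were plated 48 h, switched to serum-free induction medium, then exposed in duplicate for 48 h to 8-point half-log series from 100 uM in 0.5% DMSO. SLC22A1 mRNA measured by qRT-PCR, normalized to ACTB/GAPDH/POLR2A, fitted bidirectionally versus DMSO.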

[17] = read-out: Pyruvate Dehydrogenase Kinase 4 (PDK4), PDK4 (gene 5166); assay: LTEA_HepaRG_PDK4: Life Technologies and Expression Analysis (LTEA) Assay for Pyruvate Dehydrogenase Kinase 4 (PDK4) using HepaRG (AID 2283525)
Method in brief: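 Differentiated human HepaRG cells, pre-cultured 48 h, were exposed in duplicate for 48 h in serum-free induction medium to eight half-log concentrations up to 100 uM in 0.5% DMSO. PDK4 mRNA was quantified by qRT-PCR, normalized to ACTB, GAPDH and POLR2A, bidirectional fitting versus DMSO.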

[18] = read-out: NAD(P)H dehydrogenase [quinone] 1 (NQO1), NQO1 (gene 1728); assay: LTEA_HepaRG_NQO1: Life Technologies and Expression Analysis (LTEA) Assay for NAD(P)H dehydrogenase [quinone] 1 (NQO1) using HepaRG (AID 2283526)
Method in brief: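 HepaRG, 48 h post-plating → serum-free induction medium → test chemical 48 h (duplicate, 100 uM top, half-log x8, 0.5% DMSO) → RNA isolation → qRT-PCR, ACTB/GAPDH/POLR2A normalization; bidirectional curve fit vs DMSO baseline.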

[19] = read-out: Nuclear factor erythroid 2-related factor 2 (Homo sapiens) (UniProt Q16236); assay: LTEA_HepaRG_NFE2L2: Life Technologies and Expression Analysis (LTEA) Assay for Nuclear factor erythroid 2-related factor 2 (NFE2L2) Transcription Factor using HepaRG (AID 2283527);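 also: TaqMan qRT-PCR transcript level normalised to ACTB GAPDH and POLR2A housekeeping genes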
Method in brief: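 Differentiated human HepaRG cells in serum-free induction medium were exposed for 48 h to eight concentrations (top 100 uM, half-log dilutions, 0.5% DMSO), in duplicate. NFE2L2 mRNA was quantified by TaqMan qRT-PCR, normalized to ACTB, GAPDH and POLR2A, with bidirectional fitting versus DMSO.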

[20] = read-out: succinate dehydrogenase complex iron sulfur subunit B (SDHB), SDHB (gene 6390); assay: LTEA_HepaRG_SDHB: Life Technologies and Expression Analysis (LTEA) Assay for succinate dehydrogenase complex iron sulfur subunit B (SDHB) using HepaRG (AID 2283528)
Method in brief: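 A human HepaRG culture in serum-free induction medium received test chemicals for 48 h over an eight-point range capped at 100 uM. SDHB expression change was quantified by qRT-PCR.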

Measured: outcome

Sequence of Nuclear factor erythroid 2-related factor 2 (Homo sapiens) (Q16236 whole entry, looked up): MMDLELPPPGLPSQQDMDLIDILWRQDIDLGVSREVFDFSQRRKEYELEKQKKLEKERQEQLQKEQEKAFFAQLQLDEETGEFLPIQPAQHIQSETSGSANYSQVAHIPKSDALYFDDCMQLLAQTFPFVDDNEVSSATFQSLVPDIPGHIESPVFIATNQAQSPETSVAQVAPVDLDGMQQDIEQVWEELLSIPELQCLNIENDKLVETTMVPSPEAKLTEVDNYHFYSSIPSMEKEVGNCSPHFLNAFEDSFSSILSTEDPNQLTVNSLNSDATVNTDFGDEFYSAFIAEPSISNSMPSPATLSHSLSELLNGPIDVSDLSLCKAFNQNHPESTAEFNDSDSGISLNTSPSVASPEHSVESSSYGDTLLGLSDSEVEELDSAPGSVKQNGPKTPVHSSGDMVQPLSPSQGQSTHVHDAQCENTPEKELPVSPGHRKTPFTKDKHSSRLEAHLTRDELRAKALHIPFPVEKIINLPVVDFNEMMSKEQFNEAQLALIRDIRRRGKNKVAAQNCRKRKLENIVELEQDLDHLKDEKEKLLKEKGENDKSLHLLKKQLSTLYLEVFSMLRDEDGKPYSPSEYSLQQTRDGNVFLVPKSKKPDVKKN
Sequence of Nuclear factor NF-kappa-B p105 subunit (Homo sapiens) (P19838 whole entry, looked up): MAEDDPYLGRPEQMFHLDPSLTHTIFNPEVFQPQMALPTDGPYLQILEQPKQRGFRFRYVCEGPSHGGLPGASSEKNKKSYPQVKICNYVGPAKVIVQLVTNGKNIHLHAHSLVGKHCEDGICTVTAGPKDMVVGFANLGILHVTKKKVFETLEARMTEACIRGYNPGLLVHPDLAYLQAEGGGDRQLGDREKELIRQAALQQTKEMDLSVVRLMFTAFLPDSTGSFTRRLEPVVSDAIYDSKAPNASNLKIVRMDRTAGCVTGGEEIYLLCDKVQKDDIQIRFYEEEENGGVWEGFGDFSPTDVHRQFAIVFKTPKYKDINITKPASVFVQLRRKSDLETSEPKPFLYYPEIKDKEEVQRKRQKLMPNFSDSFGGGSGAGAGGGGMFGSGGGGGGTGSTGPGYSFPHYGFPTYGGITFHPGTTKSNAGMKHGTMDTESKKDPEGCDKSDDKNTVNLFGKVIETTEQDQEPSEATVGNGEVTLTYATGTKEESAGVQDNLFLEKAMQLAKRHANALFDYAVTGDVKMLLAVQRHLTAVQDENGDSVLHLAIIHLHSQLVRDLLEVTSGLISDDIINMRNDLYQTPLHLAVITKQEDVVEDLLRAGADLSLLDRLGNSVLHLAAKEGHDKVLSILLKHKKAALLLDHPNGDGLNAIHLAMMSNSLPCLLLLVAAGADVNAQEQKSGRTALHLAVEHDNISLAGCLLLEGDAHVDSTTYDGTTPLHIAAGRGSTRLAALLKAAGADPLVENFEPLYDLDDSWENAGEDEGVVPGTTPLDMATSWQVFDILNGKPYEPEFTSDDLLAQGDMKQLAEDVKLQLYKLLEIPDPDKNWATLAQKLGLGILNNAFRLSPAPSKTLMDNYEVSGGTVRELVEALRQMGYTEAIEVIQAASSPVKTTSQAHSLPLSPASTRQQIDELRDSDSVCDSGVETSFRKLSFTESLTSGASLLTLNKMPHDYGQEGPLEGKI

C[C@@H]1C[C@H]2[C@@H]3CCC4=CC(=O)C=C[C@]4(C)[C@@]3(F)[C@@H](O)C[C@]2(C)[C@@]1(O)C(=O)COP(=O)(O)O
inactive: all assays above

CC(C)(C)c1cccc(C(C)(C)C)c1O
not listed: [16]
inactive: all other assays above

O=C(O)c1ccccc1C(c1ccc(O)cc1)c1ccc(O)cc1
inactive: all assays above
